Assay results as given in PubChem BioAssay (EPA / NIEHS).
Results filed as inconclusive are left out. Activity calls are given as the source filed them. How the source made its calls, unless noted: active means hit-call score of the fitted dose curve at least 0.9, where 1 is the maximum; inactive means score below 0.9.

Experiments:
[1] = read-out: solute carrier (SLCO1B1), SLCO1B1 (gene 10599); test: LTEA_HepaRG_SLCO1B1: Life Technologies and Expression Analysis (LTEA) Assay for solute carrier (SLCO1B1) using HepaRG (AID 2283530); details: mRNA level, 48 h; actives raise or lower the signal
Method in brief: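 SLCO1B1 transcript read by qRT-PCR (Fluidigm arrays), normalized to three housekeeping genes, after 48 h chemical exposure of HepaRG cells; bidirectional concentration-response fitting versus 0.5% DMSO baseline. Eight-point half-log series, maximum 100 uM.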

[2] = read-out: sulfotransferase 2A1 (SULT2A1), SULT2A1 (gene 6822); test: LTEA_HepaRG_SULT2A1: Life Technologies and Expression Analysis (LTEA) Assay for sulfotransferase 2A1 (SULT2A1) using HepaRG (AID 2283531); details: mRNA level, 48 h; actives raise or lower the signal
Method in brief: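 HepaRG, 48 h chemical exposure, 8-pt half-log curve from 100 uM in 0.5% DMSO, duplicates. Readout: TaqMan qRT-PCR of SULT2A1 mRNA, housekeeping-normalized. Bidirectional fit vs DMSO baseline.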

[3] = read-out: Transforming Growth Factor (TGFB1), TGFB1 (gene 7040); test: LTEA_HepaRG_TGFB1: Life Technologies and Expression Analysis (LTEA) Assay for Transforming Growth Factor (TGFB1) Transporter using HepaRG (AID 2283533); details: mRNA level, 48 h; actives raise or lower the signal
Method in brief: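 qRT-PCR readout of TGFB1 transcript in HepaRG lysates, normalized to three housekeeping genes; gain or loss of signal fitted relative to 0.5% DMSO vehicle. Exposure: 48 h, 8-point curve from 100 uM, duplicate wells.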

[4] = read-out: TIMP1, TIMP1 (gene 7076); test: LTEA_HepaRG_TIMP1: Life Technologies and Expression Analysis (LTEA) Assay for TIMP1 using HepaRG (AID 2283534); details: mRNA level, 48 h; actives raise or lower the signal;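 further: TaqMan qRT-PCR signal normalized to ACTB GAPDH and POLR2A housekeeping genes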
Method in brief: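 HepaRG, 48 h exposure, 8-pt half-log series from 100 uM in 0.5% DMSO, duplicates; TIMP1 transcript by Fluidigm qRT-PCR, housekeeping-normalized; bidirectional curve fit vs DMSO baseline.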

[5] = read-out: Tumor necrosis factor receptor 1 (TNFRSF1A), TNFRSF1A (gene 7132); test: LTEA_HepaRG_TNFRSF1A: Life Technologies and Expression Analysis (LTEA) Assay for Tumor necrosis factor receptor 1 (TNFRSF1A) using HepaRG (AID 2283535); details: mRNA level, 48 h; actives raise or lower the signal
Method in brief: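 HepaRG, 48 h plating then 48 h chemical exposure, serum-free induction media; 8-pt CRC from 100 uM, half-log, 0.5% DMSO vehicle, duplicates. Readout: TaqMan qRT-PCR (Fluidigm), housekeeping-gene normalized; bidirectional fit vs DMSO.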

[6] = read-out: Thyroid Hormone Responsive (THRSP), THRSP (gene 7069); test: LTEA_HepaRG_THRSP: Life Technologies and Expression Analysis (LTEA) Assay for Thyroid Hormone Responsive (THRSP) using HepaRG (AID 2283536); details: mRNA level, 48 h; actives raise or lower the signal
Method in brief: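 THRSP transcript quantified by Fluidigm qRT-PCR against three housekeeping genes after 48 h chemical exposure of HepaRG cells in serum-free induction medium; eight-point half-log series, top 100 uM, 0.5% DMSO vehicle, duplicate wells.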

[7] = read-out: Cellular tumor antigen p53 (Homo sapiens) (UniProt P04637); test: LTEA_HepaRG_TP53: Life Technologies and Expression Analysis (LTEA) Assay for Tumor Protein P53 (TP53) using HepaRG (AID 2283537); details: mRNA level, 48 h; actives raise or lower the signal
Method in brief: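 TP53 transcript measured by qRT-PCR, normalized to three housekeeping genes, after 48 h treatment of human HepaRG cultures with chemicals from 100 uM downward in half-log steps (0.5% DMSO vehicle, serum-free induction medium). Up- or down-regulation fitted against DMSO.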

[8] = read-out: UDP glucuronosyltransferase (UGT1A1), UGT1A1 (gene 54658); test: LTEA_HepaRG_UGT1A1: Life Technologies and Expression Analysis (LTEA) Assay for UDP glucuronosyltransferase (UGT1A1) using HepaRG (AID 2283538); details: mRNA level, 48 h; actives raise or lower the signal
Method in brief: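 mRNA induction or loss of UGT1A1, by TaqMan qRT-PCR, in duplicate HepaRG wells after 48 h exposure to half-log dilutions topping at 100 uM; DMSO (0.5%) served as baseline.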

[9] = read-out: UDP glucuronosyltransferase (UGT1A6), UGT1A6 (gene 54578); test: LTEA_HepaRG_UGT1A6: Life Technologies and Expression Analysis (LTEA) Assay for UDP glucuronosyltransferase (UGT1A6) using HepaRG (AID 2283539); details: mRNA level, 48 h; actives raise or lower the signal
Method in brief: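 qRT-PCR readout of UGT1A6 mRNA (normalized to ACTB/GAPDH/POLR2A) in differentiated HepaRG cells after 48 h chemical exposure; 8 concentrations, top 100 uM, half-log steps, 0.5% DMSO. Bidirectional curve fit relative to DMSO baseline.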

[10] = read-out: X-box binding protein 1 (XBP1), XBP1 (gene 7494); test: LTEA_HepaRG_XBP1: Life Technologies and Expression Analysis (LTEA) Assay for X-box binding protein 1 (XBP1) using HepaRG (AID 2283540); details: mRNA level, 48 h; actives raise or lower the signal
Method in brief: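 HepaRG, 48 h exposure, 8-pt half-log CRC top 100 uM, 0.5% DMSO vehicle, duplicates. Readout: TaqMan qRT-PCR of XBP1 mRNA, housekeeping-normalised (ACTB/GAPDH/POLR2A); bidirectional fit vs DMSO baseline.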

[11] = LTEA_HepaRG_LDH_cytotoxicity: Cytotoxicity Assessment in the Life Technologies and Expression Analysis (LTEA) Assay (AID 2283563; active means hit-call score of the fitted dose curve at least 0.9, where 1 is the maximum;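 on AC50: LDH activity released into spent culture medium as a marker of cell death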)
Method in brief: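 HepaRG (human liver line), 48 h exposure, 8-pt half-log series from 100 uM, 0.5% DMSO vehicle, duplicates. Read-out: LDH in spent medium. Positive-direction fit vs DMSO baseline.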

[12] = TOX21_p53_BLA_p2_viability: Viability Assessment in the Tox21 HCT-116 p53 Agonism Beta-lactamase Assay, Phase 2 (AID 2283591; active means hit-call score of the fitted dose curve at least 0.9, where 1 is the maximum;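 further: actives lower the ATP signal meaning cytotoxicity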)
Method in brief: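 Cytotoxicity readout: CellTiter-Glo ATP luminescence, 30 min at room temperature, after the beta-lactamase read. Cells were HCT116 exposed 16 h at 37C to compounds pin-transferred at 217-fold dilution from DMSO stocks.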

[13] = TOX21_p53_BLA_p3_viability: Viability Assessment in the Tox21 HCT-116 p53 Agonism Beta-lactamase Assay, Phase 3 (AID 2283593; active means hit-call score of the fitted dose curve at least 0.9, where 1 is the maximum;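 further: cells exposed to compound for 16 h before reading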)
Method in brief: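 Cellular ATP was quantified by CellTiter-Glo luminescence, read after 30 min at room temperature. Beforehand, HCT116 cells (4000/well) received compound 5 h post-seeding, 217-fold diluted from DMSO, then incubated 16 h at 37C.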

[14] = target: Cellular tumor antigen p53 (Homo sapiens) (UniProt P04637); test: TOX21_p53_BLA_p3_ratio: Tox21 HCT-116 p53 Agonism Beta-lactamase Assay, Ratio, Phase 3 (AID 2283596; active means hit-call score of the fitted dose curve at least 0.9, where 1 is the maximum)
Cellular tumor antigen p53 (Homo sapiens), sequence (P04637 whole entry, looked up): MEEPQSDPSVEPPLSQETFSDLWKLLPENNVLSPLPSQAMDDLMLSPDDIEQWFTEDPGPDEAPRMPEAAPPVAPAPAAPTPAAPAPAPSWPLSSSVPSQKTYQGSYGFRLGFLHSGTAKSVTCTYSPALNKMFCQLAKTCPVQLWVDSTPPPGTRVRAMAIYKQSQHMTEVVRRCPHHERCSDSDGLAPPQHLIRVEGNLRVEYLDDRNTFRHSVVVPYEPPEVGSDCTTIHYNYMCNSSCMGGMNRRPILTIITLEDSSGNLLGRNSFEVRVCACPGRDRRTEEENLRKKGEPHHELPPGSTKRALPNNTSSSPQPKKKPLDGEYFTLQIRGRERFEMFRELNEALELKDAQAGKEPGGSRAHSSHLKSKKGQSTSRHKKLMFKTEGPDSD
Method in brief: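 Cells were seeded at 4000/well, rested 5 h at 37C, then dosed with DMSO compound solutions (217-fold dilution) for 16 h. CCF4-AM substrate was loaded for 2 h at room temperature, and the 460/530 nm emission ratio was fitted for gain of signal versus DMSO.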

[15] = TOX21_p53_BLA_p4_viability: Viability Assessment in the Tox21 HCT-116 p53 Agonism Beta-lactamase Assay, Phase 4 (AID 2283597; active means hit-call score of the fitted dose curve at least 0.9, where 1 is the maximum;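 further: hits lower the luminescence signal meaning cytotoxicity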)
Method in brief: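 ATP content by CellTiter-Glo luminescence, 30 min RT, read after the beta-lactamase ratio step. Cells: HCT116, 4000/well, compound added after 5 h, exposure 16 h at 37C. Signal loss = reduced viability.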

[16] = target: Cellular tumor antigen p53 (Homo sapiens) (UniProt P04637); test: TOX21_p53_BLA_p5_ratio: Tox21 HCT-116 p53 Agonism Beta-lactamase Assay, Ratio, Phase 5 (AID 2283599; active means hit-call score of the fitted dose curve at least 0.9, where 1 is the maximum)
Method in brief: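 Beta-lactamase reporter ratio (blue 460 nm over green 530 nm, 405 nm excitation) after 2 h CCF4-AM loading, in HCT-116 cells exposed 16 h at 37 C to compounds pinned at 217-fold dilution. Increases relative to DMSO baseline scored.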

[17] = TOX21_p53_BLA_p5_viability: Viability Assessment in the Tox21 HCT-116 p53 Agonism Beta-lactamase Assay, Phase 5 (AID 2283600; active means hit-call score of the fitted dose curve at least 0.9, where 1 is the maximum)
Method in brief: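 ATP luminescence (CellTiter-Glo, 30 min, RT) served as the viability read-out, with loss of signal indicating cytotoxicity. Compounds in DMSO were pinned at a 217-fold dilution onto 4000 cells/well and incubated 16 h, 37C.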

[18] = target: Cellular tumor antigen p53 (Homo sapiens) (UniProt P04637); test: TOX21_p53_BLA_p2_ratio: Tox21 HCT-116 p53 Agonism Beta-lactamase Assay, Ratio, Phase 2 (AID 2283592; active means hit-call score of the fitted dose curve at least 0.9, where 1 is the maximum)
Method in brief: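 Readout: blue/green (460/530 nm) FRET emission ratio after 2 h CCF4-AM loading at room temperature, excitation 405 nm. HCT116 p53 bla cells, 16 h compound exposure at 37C, 5% CO2; agonist direction fitted against DMSO baseline.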

[19] = read-out: Transforming Growth Factor (TGFA), TGFA (gene 7039); test: LTEA_HepaRG_TGFA: Life Technologies and Expression Analysis (LTEA) Assay for Transforming Growth Factor (TGFA) using HepaRG (AID 2283532); details: mRNA level, 48 h; actives raise or lower the signal
Method in brief: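 TGFA transcript quantified by qRT-PCR (Fluidigm arrays) against three housekeeping genes, after 48 hours chemical treatment of HepaRG cells. Top concentration 100 uM with half-log dilutions, 8 points, duplicates, 0.5% DMSO.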

Measured: AC50

OC(c1ccc(Cl)cc1)(c1ccc(Cl)cc1)C(Cl)(Cl)Cl
active: [1] 81.6 µM | [2] 93.9 µM | [3] 50 µM | [5] 50 µM | [7] 50 µM | [8] 85.3 µM | [9] 79.3 µM | [10] 82.1 µM | [11] 74.3 µM | [12] 77.9 µM | [13] 38.8 µM | [14] 49.6 µM | [15] 86.7 µM | [16] 89.8 µM | [17] 71 µM
inactive: [4] | [6]

CC1(C)C(C(=O)OC(C#N)c2cccc(Oc3ccccc3)c2)C1(C)C (stereo not drawn)
active: [8] 50 µM
not listed: [18] | [19]
inactive: all other assays above

CCOP(=O)(OCC)Oc1nc(Cl)c(Cl)cc1Cl
active: [1] 93.5 µM | [2] 75.9 µM | [6] 84.2 µM | [10] 83.1 µM | [16] 38.3 µM
not listed: [18] | [19]
inactive: all other assays above

CCNP(=S)(OC)O/C(C)=C/C(=O)OC(C)C (stereo not drawn)
active: [6] 32.6 µM | [8] 9.32 µM
not listed: [13] | [16] | [17] | [18] | [19]
inactive: all other assays above

COC(=O)NS(=O)(=O)c1ccc(N)cc1
not listed: [15] | [17] | [18] | [19]
inactive: all other assays above

COC(=O)N(C(=O)N1CO[C@@]2(C(=O)OC)Cc3cc(Cl)ccc3C2=N1)c1ccc(OC(F)(F)F)cc1
active: [1] 59 µM | [2] 65 µM | [6] 40 µM | [8] 10 µM | [11] 60.5 µM | [18] 46.3 µM
not listed: [19]
inactive: all other assays above

CCCCOCN(C(=O)CCl)c1c(CC)cccc1CC
active: [8] 50 µM | [15] 67.9 µM
not listed: [13] | [16] | [19]
inactive: all other assays above

COc1ccc(-c2ccccc2)cc1NNC(=O)OC(C)C
not listed: [19]
inactive: all other assays above

CC(C)Nc1nc(Cl)nc(NC(C)C)n1
active: [8] 8.13 µM
not listed: [1] | [12] | [13] | [15] | [16] | [17] | [18]
inactive: all other assays above

CCOc1nc(F)cc2nc(S(=O)(=O)Nc3c(Cl)cccc3Cl)nn12
not listed: [11] | [12] | [13] | [17] | [18] | [19]
inactive: all other assays above

CCSC(=O)N1CCCCCC1
not listed: [15] | [18] | [19]
inactive: all other assays above
